# Bioassay records from PubChem BioAssay.
# Rows were chosen to be rich in hits. Some 21% of all compounds tested hit in one or more screens of this group.
# Cycloheximide cs = counter-screen hit for Shiga toxin inhibitors, cycloheximide | AID 2314 | 12% of 300,000 active | cell reporter, cycloheximide protein synthesis inhibition counterscreen | max response, %; in the data active = max response mostly above about 13%, no sharp cut-off; inactive = mostly below about 14%; note: read at 38.3 µM for the half of the compounds with a filed dose; 0% is about no effect
# HCV inhibitor = HCV inhibition. AID 651820. 3.4% of 340,000 active. Potency, µM (series often up to 41.8 µM), inactives show at the top dose activity change, negative = inhibition, actives largely listed as inhibitors. Huh7.5.1 HCVcc-Cre infection, luciferase reporter, 44 h; note: potency is the fitted concentration of half-maximal effect; % is set by controls: 0 for no effect and ±100 for the full control effect
#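 After 44 h co-culture of compound, cells and HCVcc-Cre (~0.5 moi), substrate is added for 15 min at room temperature and luciferase measured over 15 sec. Cells were seeded at 1,000/well and pre-cultured 4 h.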
# Pf growth 96h = P. falciparum growth inhibition at 96 hours | AID 504834 | 6.9% of 320,000 active | Potency, µM (titrated, usually from 28.7 µM), inactives show at the highest dose activity change, negative = inhibition, actives largely listed as inhibitors | P. falciparum luciferase reporter growth, 96 h; note: potency is the fitted concentration of half-maximal effect; % is set by controls: 0 for no effect and ±100 for the full control effect
#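 P. falciparum expressing integrated firefly luciferase, in erythrocytes at 2% hematocrit, 0.05% parasitemia, incubated with compounds 96 h at 37 C, 5% CO2. Growth inhibition read as loss of luminescence; two-generation exposure targets delayed-death apicoplast inhibitors.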
# HCMV antiviral = inhibitors of human cytomegalovirus; HFF cells, HCMV-luciferase reporter, 72 h; active compounds read low; activity change, negative = inhibition, % at 57.5 µM; 4.5% of 410,000 active; in the data active = activity change below about -60%; inconclusive = no clear call, values can overlap the other calls; inactive = above about -39%; note: % is set by controls: 0 for no effect and ±100 for the full control effect
#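 Human foreskin fibroblasts infected with luciferase-reporter HCMV at MOI 1 PFU/cell, compounds at two doses. Luciferase measured 72 h post infection; normalized to buffer-only basal and Salinomycin (10uM) controls.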
# Pf growth 48h = inhibits P. falciparum growth in the first generation, 48 h | P. falciparum luciferase growth in erythrocytes, 48 h | Potency, µM (top dose mostly 28.7 µM), inactives show at the top dose activity change, negative = inhibition, hits mostly inhibitors | 5.9% of 310,000 active; note: potency is the fitted concentration of half-maximal effect; % is set by controls: 0 for no effect and ±100 for the full control effect
#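 In quantitative HTS format, infected erythrocytes bearing luciferase-reporter parasites were treated for a single generation at 37 C. Luminescence after adding detection reagent served as the growth measure.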
# Shiga inhibitor = blocks Shiga toxin action in Vero cells; Vero cells, Shiga toxin protein synthesis inhibition reporter; inhibition, % at 38.7 µM; 9.2% of 290,000 active; in the data active = inhibition mostly above about 28%, no sharp cut-off; inactive = mostly below about 43%; note: 0% is about no effect
# * = called active by the depositor; u = inconclusive; x = not tested or not shown; ! = repeats disagree; [ ] = dose if it differs, or a comment. Unless noted, calls come from the whole dose curve; as a rule, active = well fitted inhibition curve with a large enough effect; inconclusive = small, poorly fitted or top-dose-only effect, or another doubt; inactive = no such curve, though single readings can be large or run the other way.
SMILES,Cycloheximide cs,HCV inhibitor,Pf growth 96h,HCMV antiviral,Pf growth 48h,Shiga inhibitor
N#Cc1ccc(COc2cccc3cccnc23)cc1,25*,u,34%,113,52%,36*
O=C(NCCS(=O)(=O)N1CCN(c2ccccc2F)CC1)c1ccc2c(c1)OCO2,x,2%,17%,-38,-20%,x
CC(=O)n1c2ccccc2c2nc(NC(C)C)sc21,16*,1%,7%,-5,x,22
Cc1cc(NCc2ccccn2)ccc1Br,34*,-7%,210%,25,102%,74*
CC(C)C[C@H](CO)Nc1nc(Nc2cccc(Cl)c2)c2ncn(C(C)C)c2n1,23*,u,u,-26,u,42*
CCC(=O)N1CCc2cc(Br)cc(S(=O)(=O)CCC(=O)NCc3ccco3)c21,-2,-7%,x,x,8.3µM*,-8
CC(C)c1ccc(CNC(=O)C2(C)CCCN2C)cc1 (stereo not drawn),x,x,x,17,x,x
COc1ccc(CC2NCC(O)C2OC(C)=O)cc1 (stereo not drawn),x,0.56µM*,x,-109*,x,x
COc1cccc(-n2c(O)c(C=NCc3ccc4c(c3)OCO4)c(=O)[nH]c2=O)c1,-2,-11%,-11%,-105*,2%,-4
CCOC(=O)c1[nH]c(C)c(CN(CCc2ccccc2)C(=O)CCC(=O)O)c1C,-2,15%,4.1µM*,-7,-35%,-17
CCc1ccc(NC(=O)c2nc3nc(C)cc(C(F)F)n3n2)cc1,x,x,x,12,x,x
CCC(C(=O)Nc1ccccc1OC)n1nc(C)c2sc3ccccc3c2c1=O (stereo not drawn),x,x,x,3,x,x
O=C(N/N=C(\c1ccccc1)c1cccnc1)c1cc(O)ccc1O,-2,x,16%,-4,5%,-12
COc1ccc(S(=O)(=O)N2CCN(C(=O)COc3ccc4c(C)cc(=O)oc4c3)CC2)cc1,-5,-20%,4.7µM*,u,u,-19
CCOC(=O)c1c(C)[nH]c(C(=O)OCC(=O)NC(C)(C)C)c1C,23*,14µM*,16%,-80*,47%,10
[O]=[Bi][O][Bi]=[O],x,x,-14%,x,-15%,x
COc1ccc(NC(=O)CSCc2ccc(C)cc2)cc1,2,11%,23%,-30,5%,-5
CCOc1ccc(N(C(=O)OC(C)(C)C)C(=O)c2ccc(O[Si](C)(C)C(C)(C)C)cc2)c(I)c1,7,x,x,x,x,9
O=C(/C=C\Nc1ccc2c(c1)OCO2)c1ccc2c(c1)OCO2,29*,u,24%,123,106%,95*
COc1ccc(CCNC(=O)CCCn2c(=O)c3ccccc3n(CC(=O)Nc3c(C)cc(C)cc3C)c2=O)cc1OC,x,x,x,-8,x,x
COc1ccc(/C=N/NC(=O)c2ccc(-c3ccccc3)cc2)cc1O,0,u,-2%,-60*,7%,9
O=C(c1ccccc1)N1CCCCC1CCN1CCCCC1 (stereo not drawn),x,x,x,-5,x,x
Cc1ccc(NC(=O)COC(=O)Cc2ccc(Br)cc2)cc1S(=O)(=O)N1CCOCC1,x,10%,x,-32,x,x
CC1CCCCN1C(=O)Cn1cnc2cc([N+](=O)[O-])ccc2c1=O (stereo not drawn),4,20%,45%,7,-15%,18
CCc1cc2c(-c3ccccc3)cc(=O)oc2cc1OC(C)C(=O)O (stereo not drawn),-3,11%,u,-3,25%,-4
SMILES,Cycloheximide cs,HCV inhibitor,Pf growth 96h,HCMV antiviral,Pf growth 48h,Shiga inhibitor
O=C(CN1CCN(S(=O)(=O)c2ccc(F)c(F)c2)CC1)Nc1ccccc1C(=O)NC1CC1,x,u,-55%,33,u,x
Nc1cc(-c2cccc(Br)c2)nn1Cc1ccccc1,10,u,15%,-9,35%,0
Cc1cccc(/C=N/NC(=O)Cc2cccs2)c1,33*,-2%,82%,36,39%,72*
CCOC(=O)C1=C[C@@H](C(C)(C)C)N(S(=O)(=O)c2ccc(C)cc2)[C@H]1c1ccccc1Cl,x,x,x,-26,x,x
CCn1c(COc2c(C)cccc2C)nnc1SCC(=O)N1CCN(c2ccccc2)CC1,1,35µM*,u,u,u,-3
Cc1cc(C(=O)NNC(=O)Cc2ccc(Cl)c(Cl)c2)c(C)o1,x,-14%,u,-26,u,x
O=C(Nc1nnc(-c2ccccc2SCc2ccccc2F)s1)Nc1ccccc1F,-3,25%,25%,-61*,x,-10
CCOC(=O)C(C)N1C(=O)S/C(=C/c2cc(C)n(-c3ccccn3)c2C)C1=O (stereo not drawn),31*,10µM*,x,24,23%,114*
CC(C)(C)N1C(=O)[C@H]2[C@@H](c3ccc(Br)cc3)N3C(=O)N(c4ccc(Br)cc4)C(=O)[C@@]3(Cc3ccccc3)[C@H]2C1=O,10,7.9µM*,u,x,u,29
Cc1ccc(NC(=O)c2ccc3c(c2)C(=O)N(c2cc(C)ccc2C)C3=O)nc1,29*,8%,7%,16,42%,68*
CSc1nc(S(=O)(=O)c2ccc(C)cc2)c(Cl)s1,-2,-2%,u,29,12µM*,8
COC(=O)[C@H]1[C@H]2C[C@@H]3c4[nH]c5cc(OC)ccc5c4CCN3C[C@H]2C[C@@H](OC(=O)c2cc(OC)c(OC)c(OC)c2)[C@@H]1OC,x,u,1.7µM*,23,1.5µM*,x
Cc1c(Cl)cccc1NC(=O)Cn1cnc2nc3c(cc2c1=O)CCCC3,x,x,x,23,x,x
CC(NC(=O)c1ccc(N2CCCC2=O)cc1)c1ccccc1 (stereo not drawn),-3,4%,u,16,u,-10
COc1ccc(-n2ncc(C(=O)N3CCN(C(=O)c4ccco4)CC3)c2C2CCN(C(=O)OC(C)(C)C)CC2)cc1,x,x,x,0,x,x
O=S(=O)(c1ccccc1)N1CCC(O)(CSc2ccc(F)cc2)CC1,13,11µM*,2%,-86*,u,-5
O=C(C1=C[C@@H](C2CCCCC2)C[C@@H](OCCCCO)O1)N1CCN(Cc2ccc3c(c2)OCO3)CC1,-2,-7%,6.6µM*,-18,u,-5
Cc1ccc(C)c(N2CCN(S(=O)(=O)c3cc4c(cc3Cl)NC(=O)CO4)CC2)c1,-2,18%,u,44,-2%,-4
COc1ccc(OCC(=O)N/N=C(\CCC(=O)O)c2cccs2)cc1,-2,24%,32%,-2,22%,-2
Cc1ccc(Cl)cc1N=C(N)N=C(N)N,-3,-13%,u,-36,u,-10
Cc1ccc(NC2=CC(=O)C(=O)c3ccccc32)cc1,43*,10µM*,0.83µM*,-104*,0.52µM*,115*
Cc1nc2sc3c(c2c(=N)n1N)CCCC3,-3,-3%,10µM*,-18,-2%,2
CCSc1nnc(-c2ccc(S(=O)(=O)N3CCOCC3)cc2)n1C,-3,u,u,-10,-25%,-4
CCCCN(CCCC)C1=Nc2ccccc2N/C1=C(/C#N)C(=O)OCC,-2,-9%,u,-32,-34%,21
